# Reference: PubChem BioAssay (NCI)
# About 83,000 compounds went through this panel and 20% of them were active in at least one assay; those are over-represented in the sample as a whole.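 Note: values are percent growth. 100 is the growth of untreated cells, values between 100 and 0 indicate rising inhibition; between -100 and 0 indicates cell death.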 Unmarked numbers belong to inactive results. Active and inactive are the calls of the source. The calls were made as follows: active = growth percent below 10; inactive = the rest.
# Key:
# Test in all cases: NCI-60 one-dose screen, 48 h (100 = growth as untreated, 0 = no growth, -100 = all killed)
# NCI-H23 lung = settings: 10 µM
# HOP-92 NSCLC = settings: 10 µM
# K-562 leukemia = settings: 10 µM
# MDA-MB-231 breast = settings: 10 µM
# RXF 393 renal = settings: 10 µM
# SK-MEL-5 melanoma = settings: 10 µM
# LOX IMVI melanoma = settings: 10 µM
# EKVX NSCLC = settings: 10 µM
# UO-31 renal = settings: 10 µM
# CCRF-CEM leukemia = settings: 10 µM
# MOLT-4 leukemia = settings: 10 µM
# SR leukemia = settings: 10 µM
# OVCAR-4 ovarian = settings: 10 µM
# HS 578T breast = settings: 10 µM
# SW-620 colon = settings: 10 µM
# HCC-2998 colon = settings: 10 µM
# KM12 colon = settings: 10 µM
# MDA-MB-468 breast = settings: 10 µM unless noted
# COLO 205 colon = settings: 10 µM
Compound,growth (NCI-H23 lung),growth (HOP-92 NSCLC),growth (K-562 leukemia),growth (MDA-MB-231 breast),growth (RXF 393 renal),growth (SK-MEL-5 melanoma),growth (LOX IMVI melanoma),growth (EKVX NSCLC),growth (UO-31 renal),growth (CCRF-CEM leukemia),growth (MOLT-4 leukemia),growth (SR leukemia),growth (OVCAR-4 ovarian),growth (HS 578T breast),growth (SW-620 colon),growth (HCC-2998 colon),growth (KM12 colon),growth (MDA-MB-468 breast),growth (COLO 205 colon)
CC[C@]12C=CCN3CC[C@@]4(c5ccc(OC)cc5N(C)[C@H]4[C@@](O)(C(=O)OC)[C@@H]1OC(=O)CCCC[P+](C1CCCCC1)(C1CCCCC1)C1CCCCC1)[C@@H]32,-9.66% (active),-44.5% (active),7.48% (active),-92.8% (active),-73.8% (active),-96.1% (active),-96.1% (active),13.2%,78.9%,-60.2% (active),-5.16% (active),19.5%,12.4%,-35% (active),2.08% (active),-87.8% (active),-71.1% (active),-79% (active),–
O=C(/C=C/c1ccccc1)c1nc2ccccc2n1Cc1ccc(F)cc1,-45.9% (active),-28.4% (active),-8.55% (active),–,-89.3% (active),11%,–,–,–,-23.7% (active),-4.66% (active),-16.4% (active),–,–,–,-95.8% (active),-41.3% (active),-90.3% (active),-43.4% (active)
CC[C@]12C=CCN3CC[C@@]4(c5ccc(OC)cc5N(C)[C@H]4[C@@](O)(C(=O)OC)[C@@H]1OC(=O)CCC[P+](c1ccc(F)cc1)(c1ccc(F)cc1)c1ccc(F)cc1)[C@@H]32,35.5%,-6.2% (active),21.6%,22%,-10.4% (active),-38.3% (active),31%,–,81.5%,20%,37.1%,42.6%,48.6%,19.1%,45.3%,22.4%,21.3%,-74.6% (active),–
